Test results published in PubChem BioAssay (Tox21).
“And” between values parts separate entries of the source, which are not always exact repeats. Equal values may be shown once. Inconclusive results are not listed. The source made the active and inactive calls. Unless noted, the call rests on the fitted dose curve; in most records, active means well fitted curve in the direction sought with a large enough effect in the repeat runs; inconclusive means weak or mixed curves; inactive means no such curve, though single readings can be large; an effect the other way counts as inactive or inconclusive.

Assays:
[1] = qHTS assay to identify small molecule antagonists of the estrogen related receptor signaling pathway with the pleiotropic PPARgamma coactivator (PGC) from Tox21 10K library - cell viability counter screen (AID 1224840; active means well fitted cell-killing curve with a large enough effect in the repeat runs, not every such curve was filed as active; further: nearly all actives have a fitted effect of over 40% in size; further: potency means the concentration at half of the fitted maximal effect)
Outline: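 Step one, plate 2,000 PGC/ERR cells per well; step two, incubate 6 h at 37 C/5% CO2; step three, pin-transfer compounds; step four, incubate 17.5 h; step five, add CellTiter-Fluor and read fluorescence after 30 min.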

[2] = qHTS assay to identify small molecule antagonists of the estrogen related receptor signaling pathway with the pleiotropic PPARgamma coactivator (PGC) from Tox21 10K library (AID 1224841; call rule not given here; further: actives are mostly falling curves and most rising ones were filed inactive; nearly all actives have a fitted effect of over 50% in size; further: potency means the concentration at half of the fitted maximal effect)
Outline: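 Antagonism in this quantitative HTS is taken from loss of luciferase signal in PGC/ERR cells. Cells (2,000/well) are treated with compounds in DMSO after a 6 h settling period and read by One-Glo luminescence after 18 h.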

[3] = target: Thyrotropin receptor (Homo sapiens) (UniProt P16473); assay: qHTS assay to identify small molecule agonists of the thyroid stimulating hormone receptor (TSHR) signaling pathway (AID 1224843; calls by dose curve; further: nearly all actives have a fitted effect of over 45% in size; further: potency means the concentration at half of the fitted maximal effect)
Thyrotropin receptor (Homo sapiens), sequence (P16473 whole entry, looked up): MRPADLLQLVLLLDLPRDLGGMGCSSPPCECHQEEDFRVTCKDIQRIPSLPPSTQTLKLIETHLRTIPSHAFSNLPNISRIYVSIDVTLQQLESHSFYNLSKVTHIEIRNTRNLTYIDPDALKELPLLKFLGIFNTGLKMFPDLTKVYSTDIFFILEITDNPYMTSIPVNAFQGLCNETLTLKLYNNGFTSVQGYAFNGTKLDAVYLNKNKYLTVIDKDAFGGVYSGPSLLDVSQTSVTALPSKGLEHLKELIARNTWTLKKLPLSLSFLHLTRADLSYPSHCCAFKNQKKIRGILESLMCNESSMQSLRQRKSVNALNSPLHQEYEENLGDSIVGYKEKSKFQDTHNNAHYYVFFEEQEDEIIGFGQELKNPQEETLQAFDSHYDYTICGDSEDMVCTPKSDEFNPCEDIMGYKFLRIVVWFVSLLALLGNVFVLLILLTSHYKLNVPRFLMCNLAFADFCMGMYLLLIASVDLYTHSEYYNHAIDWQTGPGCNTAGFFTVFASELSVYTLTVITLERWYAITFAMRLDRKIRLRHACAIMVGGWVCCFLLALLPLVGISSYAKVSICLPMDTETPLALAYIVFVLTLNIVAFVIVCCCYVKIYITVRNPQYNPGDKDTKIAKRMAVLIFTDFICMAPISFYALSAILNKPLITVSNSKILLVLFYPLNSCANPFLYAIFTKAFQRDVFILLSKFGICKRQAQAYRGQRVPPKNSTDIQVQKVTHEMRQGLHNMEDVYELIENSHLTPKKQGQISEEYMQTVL
Outline: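 TSHR-expressing HEK293 cells (800 per well) were exposed to compounds for 30 min at room temperature. cAMP was then detected by HTRF competition with cAMP-d2 and anti-cAMP cryptate, read after 1 h at room temperature. Fifteen concentrations, triplicate.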

[4] = qHTS assay to identify small molecule antagonists of the estrogen related receptor (ERR) signaling pathway from Tox21 library (AID 1224848); further: potency means the concentration at half of the fitted maximal effect; nearly all actives have a fitted effect of over 50% in size
Outline: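 Cells: ERR line, 2,000/well; 6 h preincubation 37 C/5% CO2. Cpd in DMSO via pin tool; 18 h, 37 C. ONE-Glo, 30 min RT, luminescence.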

[5] = qHTS RealTime-Glo MT Cell Viability Assay in HEK293 cells - 8 hour (AID 1224887); further: nearly all actives have a fitted effect of over 50% in size; further: potency means the concentration at half of the fitted maximal effect
Outline: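 Nonlytic bioluminescent viability monitoring. HEK293 at 600 cells/well with reagent; 5 h settle; compound transfer by pintool; plates held at 37 C and read at set time points.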

[6] = target: Estrogen receptor (Homo sapiens) (UniProt P03372); assay: qHTS assay to identify small molecule antagonists of the estrogen receptor alpha (ER-alpha) signaling pathway using the BG1 cell line in the presence of 0.1 nM 17-beta-estradiol (AID 1259244); further: nearly all actives have a fitted effect of over 50% in size; further: potency means the concentration at half of the fitted maximal effect
Estrogen receptor (Homo sapiens), sequence (P03372 whole entry, looked up): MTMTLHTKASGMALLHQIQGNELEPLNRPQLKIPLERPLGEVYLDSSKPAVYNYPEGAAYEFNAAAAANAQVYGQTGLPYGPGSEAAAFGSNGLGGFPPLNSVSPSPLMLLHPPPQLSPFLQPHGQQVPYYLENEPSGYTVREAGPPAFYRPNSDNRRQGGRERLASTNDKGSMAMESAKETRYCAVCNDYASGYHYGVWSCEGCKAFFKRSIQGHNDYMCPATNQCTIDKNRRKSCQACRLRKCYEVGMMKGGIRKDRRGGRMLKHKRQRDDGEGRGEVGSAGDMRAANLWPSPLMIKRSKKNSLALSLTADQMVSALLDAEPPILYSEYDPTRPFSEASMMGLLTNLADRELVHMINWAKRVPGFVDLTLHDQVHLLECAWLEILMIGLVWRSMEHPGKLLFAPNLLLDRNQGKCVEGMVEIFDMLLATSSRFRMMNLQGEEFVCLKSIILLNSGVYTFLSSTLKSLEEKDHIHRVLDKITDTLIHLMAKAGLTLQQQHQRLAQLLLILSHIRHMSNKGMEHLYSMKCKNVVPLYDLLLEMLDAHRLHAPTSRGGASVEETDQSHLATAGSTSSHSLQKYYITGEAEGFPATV
Outline: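 After 5 days in hormone-depleted medium (charcoal-stripped serum, no phenol red), VM7Luc4E2 cells were seeded, incubated 24 h, then co-treated with compound and 0.1 nM (final) estradiol for 22 h before luminescence detection.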

[7] = target: Thyrotropin receptor (Homo sapiens) (UniProt P16473); assay: qHTS assay to identify small molecule antagonists of the thyroid stimulating hormone receptor (TSHR) signaling pathway (AID 1259385; calls by dose curve; further: nearly all actives have a fitted effect of over 20% in size; further: potency means the concentration at half of the fitted maximal effect)
Outline: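 TSHR-HEK293 cells were plated and held 18 h at 37C/5% CO2, then given compound plus Ro20-1724 and stimulated with TSH at 1.5 ng/mL final. After 30 min at room temperature, cAMP was detected with cAMP-d2/anti-cAMP-cryptate (1 h) by fluorescence.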

[8] = qHTS assay for small molecules that induce genotoxicity in human embryonic kidney cells expressing luciferase-tagged ATAD5 (AID 651632); further: nearly all actives have a fitted effect of over 15% in size
Outline: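 Increased luciferase signal from ATAD5-tagged reporter cells indicates DNA-damage-driven ATAD5 induction. HEK293T cells are treated for 16 hr at 37C before detection with Amplite.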

[9] = qHTS assay to test for compound auto fluorescence at 460 nm (blue) in HEK293 cells (AID 720678)
Outline: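 Blue read-out at excitation 405 nm and emission 460 nm follows overnight compound exposure of HEK293 cells at 37C in 5% CO2. Activity is given as auto fluorescence equivalency to triamterene.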

[10] = qHTS assay to test for compound auto fluorescence at 590 nm (red) in HEK293 cells (AID 720679)
Outline: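 Red channel, Ex/Em 540/590nm; signal expressed as equivalency to Rose Bengal sodium. HEK293, 2,000 cells/well, 10% dialyzed FBS; 23 nL compound pinned after 4-5 hr attachment; overnight 37C/5% CO2 before reading.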

[11] = qHTS assay to test for compound auto fluorescence at 535 nm (green) in HEK293 cells (AID 720680)
[12] = qHTS assay to test for compound auto fluorescence at 535 nm (green) in HEK293 cell free culture (AID 720682)
Outline: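 Fluorescein serves as the green reference fluorophore; each compound's intrinsic emission at 535 nm (excitation 485 nm) is reported as an equivalent amount of that dye, measured in serum-containing DMEM without cells.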

[13] = qHTS assay to test for compound auto fluorescence at 590 nm (red) in HEK293 cell free culture (AID 720683)
Outline: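 Tox21 10K library compounds were pinned into cell-free DMEM with 10% FBS and fluorescence was read at excitation 540 nm. Activity is expressed as Rose Bengal sodium equivalency.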

[14] = qHTS assay to test for compound auto fluorescence at 590 nm (red) in HepG2 cell free culture (AID 720684)
Outline: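 Red fluorescence (540 nm excitation, 590 nm emission) was measured after compound transfer into cell-free MEM supplemented with 10% FBS. Values are equivalencies against Rose Bengal sodium.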

[15] = qHTS assay to test for compound auto fluorescence at 460 nm (blue) in HepG2 cell free culture (AID 720685)
Outline: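 Compound (23 nL) or DMSO pinned into cell-free MEM with 10% FBS; blue fluorescence read at 405/460 nm excitation/emission, expressed as auto-fluorescence equivalency to triamterene.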

[16] = qHTS assay to test for compound auto fluorescence at 460 nm (blue) in HepG2 cells (AID 720687)
Outline: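 Cells (2,000/well in MEM with 10% FBS) attached overnight at 37 C, then were exposed to compound or DMSO for 1 hr at 37 C, 5% CO2. Fluorescence read at Ex/Em 405/460 nm, expressed as triamterene-equivalent signal.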

[17] = qHTS assay for identifying genotoxic compounds that show differential cytotoxicity against isogenic chicken DT40 cell lines with known DNA damage response pathways - Rev3 mutant cell line (AID 743014); further: nearly all actives have a fitted effect of over 55% in size; further: potency means the concentration at half of the fitted maximal effect
[18] = qHTS assay to identify small molecule agonists of H2AX - cell viability counter screen (AID 1224847; calls by dose curve; further: potency means the concentration at half of the fitted maximal effect; nearly all actives have a fitted effect of over 30% in size)
Outline: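 Cells plated first: CHO-K1, 1000 per well in 10% FBS medium, incubated overnight at 37C. Then 15-point compound titration added (final DMSO 0.76%) for 3 hr. Finally CellTiter-Glo added and luminescence read.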

[19] = target: Estrogen receptor beta (Homo sapiens) (UniProt Q92731); assay: qHTS assay to identify small molecule agonists of the estrogen receptor beta (ER-beta) signaling pathway (AID 1259377; active means well fitted activation curve with a large enough effect in the signal ratio in the repeat runs, not every such curve was filed as active; the % refers to the signal ratio)
Estrogen receptor beta (Homo sapiens), sequence (Q92731 whole entry, looked up): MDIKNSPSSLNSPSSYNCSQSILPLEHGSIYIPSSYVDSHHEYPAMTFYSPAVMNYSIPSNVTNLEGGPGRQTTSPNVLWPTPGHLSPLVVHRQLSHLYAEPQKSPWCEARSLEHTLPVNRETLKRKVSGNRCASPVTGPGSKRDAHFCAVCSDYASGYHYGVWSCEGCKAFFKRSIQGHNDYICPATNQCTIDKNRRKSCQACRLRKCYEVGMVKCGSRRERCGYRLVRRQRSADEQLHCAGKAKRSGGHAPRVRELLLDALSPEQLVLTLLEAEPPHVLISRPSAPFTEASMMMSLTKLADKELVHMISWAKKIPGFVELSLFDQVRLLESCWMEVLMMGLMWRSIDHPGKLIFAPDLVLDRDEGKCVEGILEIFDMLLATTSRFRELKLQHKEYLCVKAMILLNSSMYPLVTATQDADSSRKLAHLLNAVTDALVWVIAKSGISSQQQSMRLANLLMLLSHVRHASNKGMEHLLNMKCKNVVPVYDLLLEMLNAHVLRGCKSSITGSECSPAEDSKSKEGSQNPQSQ
Outline: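 HEK293T ER-beta-UAS-bla; 2% charcoal-stripped FBS; cells pre-incubated 6 hr, compound 16 hr, 37C/5% CO2; LiveBLAzer B/G FRET substrate 2 h RT; fluorescence intensity read.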

[20] = target: Progesterone receptor (Homo sapiens) (UniProt P06401); assay: qHTS assay to identify small molecule agonists of the progesterone receptor (PR) signaling pathway (AID 1346784; calls by dose curve; further: nearly all actives have a fitted effect of over 30% in size)
Progesterone receptor (Homo sapiens), sequence (P06401 whole entry, looked up): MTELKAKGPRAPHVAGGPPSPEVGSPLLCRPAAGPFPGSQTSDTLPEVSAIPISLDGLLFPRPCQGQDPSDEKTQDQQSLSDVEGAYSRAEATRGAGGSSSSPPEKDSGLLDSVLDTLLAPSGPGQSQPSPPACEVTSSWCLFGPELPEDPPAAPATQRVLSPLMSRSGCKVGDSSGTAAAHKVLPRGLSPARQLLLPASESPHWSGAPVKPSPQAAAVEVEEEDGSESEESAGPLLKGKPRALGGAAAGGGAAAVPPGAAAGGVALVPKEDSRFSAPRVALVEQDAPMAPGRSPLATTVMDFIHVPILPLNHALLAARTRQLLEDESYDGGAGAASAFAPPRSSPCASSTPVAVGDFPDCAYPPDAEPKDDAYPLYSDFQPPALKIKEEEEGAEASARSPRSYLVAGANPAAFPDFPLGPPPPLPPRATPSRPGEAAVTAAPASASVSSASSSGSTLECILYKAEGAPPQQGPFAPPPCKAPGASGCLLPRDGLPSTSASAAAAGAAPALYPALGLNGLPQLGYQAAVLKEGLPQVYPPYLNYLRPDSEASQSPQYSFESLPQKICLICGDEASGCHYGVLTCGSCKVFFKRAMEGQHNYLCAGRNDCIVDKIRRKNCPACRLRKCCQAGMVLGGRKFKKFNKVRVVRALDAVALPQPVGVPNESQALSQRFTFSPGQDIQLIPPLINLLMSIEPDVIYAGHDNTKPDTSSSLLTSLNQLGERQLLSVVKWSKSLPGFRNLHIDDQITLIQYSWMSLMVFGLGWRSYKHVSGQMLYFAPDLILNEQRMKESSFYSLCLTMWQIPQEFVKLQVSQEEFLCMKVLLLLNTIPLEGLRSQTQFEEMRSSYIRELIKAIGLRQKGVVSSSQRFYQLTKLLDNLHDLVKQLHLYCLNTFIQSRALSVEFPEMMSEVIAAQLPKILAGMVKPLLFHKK
Outline: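 Beta-lactamase reporter read-out: after 16 hr compound treatment at 37C and a further 2 hr at room temperature with LiveBLAzer B/G FRET substrate, fluorescence was measured in PR-UAS-bla HEK 293T cells grown in 2% charcoal-stripped serum.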

Measured: Potency

Cc1cc(C)c(C(=O)P(=O)(c2ccccc2)c2ccccc2)c(C)c1
active: [2] 54.5 µM | [4] 54.5 µM | [5] 43.6 µM
inactive: [1] | [3] | [6] | [7]

OCC(c1ccc(Cl)cc1)c1ccc(Cl)cc1
active: [17] 1.93 µM | [18] 89.8 µM | [5] 34.7 µM
not listed: [1] | [2] | [3] | [4] | [6] | [20]
inactive: all other assays above

ClC1=C(Cl)[C@]2(Cl)[C@@H]3[C@@H](Cl)[C@H]4O[C@H]4[C@@H]3C1(Cl)C2(Cl)Cl
active: [17] 34.4 µM | [18] 113 µM
not listed: [1] | [3] | [4] | [5] | [6] | [7]
inactive: all other assays above

Cc1nnc2n1-c1sc(CCc3ccc(CC(C)C)cc3)cc1C(c1ccccc1Cl)=NC2C (configuration not stated)
active: [17] 16.8 µM | [2] 10.6 µM | [3] 18.8 µM | [4] 9.44 µM | [5] 21.3 µM | [6] 29.8 µM
not listed: [1] | [18] | [20]
inactive: all other assays above

O=C(c1ccccc1)C(Cl)Cl
active: [2] 68.6 µM
inactive: [6] | [19]

Cc1cc(C(C)(C)c2ccc(O)c(C)c2)ccc1O
active: [2] 9.23 µM | [3] 46.2 µM | [18] 108 µM | [4] 26 µM | [5] 23.4 µM
not listed: [1] | [6] | [19]
inactive: all other assays above

C[C@]12CC[C@@H](O)C[C@@H]1CC[C@@H]1[C@@H]2CC[C@]2(C)C(=O)CC[C@@H]12
inactive: [20]
active: [18] 101 µM

O=C1C(I)=CC(=C(c2cc(I)c(O)c(I)c2)c2ccccc2C(=O)O)C=C1I
not listed: [2] | [4] | [18] | [19]
inactive: all other assays above

Cc1cccc(C)c1[N+](=O)[O-]
inactive: [19]

Nc1cccc([N+](=O)[O-])c1
inactive: [19]

COc1ccc(C(c2ccc(OC)cc2)C(Cl)(Cl)Cl)cc1
active: [17] 44.4 µM | [2] 8.58 µM | [18] 50.2 µM | [4] 30.5 µM
inactive: [8] | [10] | [11] | [12] | [13] | [15] | [16] | [1]

Brc1ccc(Br)c(Br)c1
inactive: [19]

CO/C=C(/C(=O)OC)c1ccccc1Oc1cc(Oc2ccccc2C#N)ncn1
active: [17] 0.103 µM | [1] 36.7 µM | [2] 16.4 µM | [18] 0.678 µM | [4] 2.06 µM | [6] 5.18 µM | [7] 61.1 µM
not listed: [3] | [5] | [19] | [20]
inactive: all other assays above

CN1CSC(=S)N(C)C1
active: [17] 5.42 µM and 5.43 µM | [1] 5.42 µM and 6.09 µM | [18] 56.4 µM | [4] 4.83 µM and 13.6 µM | [6] 13.6 µM and 17.2 µM
not listed: [2] | [19]
inactive: all other assays above

C=CC(=O)OCCCC
inactive: [7]

Oc1ccc(Cl)cc1Cc1cc(Cl)ccc1O
inactive: [3]

Cc1cccc([N+](=O)[O-])c1C
inactive: [19]

Clc1ccccc1-c1ccccc1Cl
active: [18] 64.5 µM
not listed: [2] | [3] | [4] | [5] | [6] | [7] | [19]
inactive: all other assays above

CC(C)(C)OCC1CO1 (configuration not stated)
inactive: [7]

Oc1c(Cl)ccc(Cl)c1Cl
inactive: [20]
